The text below walks through data of PubChem BioAssay (NCATS).

SMILES strings stand for the structures. Results filed as inconclusive are left out. Activity calls are given as the source filed them. Unless noted, the call rests on the fitted dose curve; in most records, active means well fitted inhibition curve with a large enough effect; inconclusive means small, poorly fitted or top-dose-only effect; inactive means flat fitted curve, though single readings scatter.

Assay [1] is described as follows: qHTS drug screen for cell cycle checkpoint inhibitors in PARPi-resistant BRCA-mutant ovarian cancer cell lines. (AID 1963452; calls by dose curve). The note with it: PEO1/OlaR viability, CellTiter-Glo luminescence, 96 h, stronger effect = lower value. The essentials: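 PEO1, PEO4 and PEO1/OlaR ovarian cancer cells, 600 per well, exposed 96 h at 37C to a dilution series. Viability read by CellTiter-Glo luminescence, normalized to DMSO and empty wells; activity summarized as Z-AUC.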
For orientation: Quantitative high-throughput screening tests each substance at several concentrations.

Assay [2] in a line: qHTS for identification of novel therapeutic agents for treatment of microphthalmiaassociated transcription factor (MiT) renal cell carcinoma (RCC) (AID 1963991). As to conditions: CellTiter-Glo, 48 h, stronger effect = lower value. In a few lines:
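Three TFE3-fusion RCC cell lines (UOK109, UOK124, UOK145), 500 cells/well, were exposed to the 1912-compound MIPE 4.0 library for 48 hours at 37 C. Viability was read by CellTiter-Glo luminescence, normalised to DMSO (100%) and empty wells (0%), with 11-concentration curve fits.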

A short description of assay [3]: qHTS profiling for inhibitors of Plasmodium falciparum proliferation (AID 504749).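 Further: 0% = DMSO vehicle and full inhibition = artemisinin control; nearly all actives have a fitted effect of over 60% in size.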 The note with it: P. falciparum in erythrocytes, SYBR Green DNA, 72 h. The essentials:
(§1)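 Parasite proliferation within erythrocytes, 72 h exposure. Endpoint: SYBR Green I fluorescence after overnight lysis at room temperature. Controls: 0.29 uM artemisinin, DMSO.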

The subject of assay [4] is 3D7. The description is as above. As to conditions: P. falciparum in erythrocytes, SYBR Green DNA, 72 h; series mostly up to 28.7 µM. In a few lines: as §1
The subject of assay [5] is 7G8. The description is as above. The note with it: P. falciparum in erythrocytes, SYBR Green DNA, 72 h; series mostly up to 28.7 µM. In a few lines: as §1
Assay [6] deals with AA1029. The assay is described as above. The note with it: P. falciparum in erythrocytes, SYBR Green DNA, 72 h; series mostly up to 28.7 µM. In a few lines:
as §1

Assay [7] deals with ATS189. The description is as above. The note with it: P. falciparum in erythrocytes, SYBR Green DNA, 72 h; series mostly up to 28.7 µM. In a few lines:
as §1

Assay [8] relates to ATS95. Described as above. The note with it: P. falciparum in erythrocytes, SYBR Green DNA, 72 h; series mostly up to 28.7 µM. The essentials:
as §1

The test system of assay [9] is C2A. The description is as above. The note with it: P. falciparum in erythrocytes, SYBR Green DNA, 72 h; series mostly up to 28.7 µM. The essentials:
as §1

The subject of assay [10] is CP185. The assay is described as above. As to conditions: P. falciparum in erythrocytes, SYBR Green DNA, 72 h; series mostly up to 28.7 µM. The essentials:
as §1

For assay [11], the system named is CP191. Described as above. The note with it: P. falciparum in erythrocytes, SYBR Green DNA, 72 h; series mostly up to 28.7 µM. The essentials: as §1
Assay [12] has as its system CP192. The description is as above. The note with it: P. falciparum in erythrocytes, SYBR Green DNA, 72 h; series mostly up to 28.7 µM. In a few lines:
as §1

The test system of assay [13] is CP194. The assay is described as above. As to conditions: P. falciparum in erythrocytes, SYBR Green DNA, 72 h; series mostly up to 28.7 µM. In a few lines:
as §1

The test system of assay [14] is CP201. The assay is described as above. As to conditions: P. falciparum in erythrocytes, SYBR Green DNA, 72 h; series mostly up to 28.7 µM. In a few lines:
as §1

Assay [15] relates to CP203. The description is as above. As to conditions: P. falciparum in erythrocytes, SYBR Green DNA, 72 h; series mostly up to 28.7 µM. In a few lines: as §1
Assay [16] deals with CP211. The assay is described as above. The note with it: P. falciparum in erythrocytes, SYBR Green DNA, 72 h; series mostly up to 28.7 µM. The essentials: as §1
Assay [17] relates to CP215. The description is as above. As to conditions: P. falciparum in erythrocytes, SYBR Green DNA, 72 h; series mostly up to 28.7 µM. The essentials:
as §1

The subject of assay [18] is CP217. Described as above. As to conditions: P. falciparum in erythrocytes, SYBR Green DNA, 72 h; series mostly up to 28.7 µM. The essentials:
as §1

Assay [19] relates to AS120. The description is as above. As to conditions: P. falciparum in erythrocytes, SYBR Green DNA, 72 h; series mostly up to 28.7 µM. In a few lines: as §1
Setting [20] is: measured here: PEO1 parental Z-AUC.
The mark [21] stands for this setting: TFE3-RCC UOK109 viability, measured here: UOK109 Z-AUC.
[22] abbreviates: TFE3-RCC viability, measured here: UOK124 Z-AUC.
Where [23] appears, read: TFE3-RCC viability, measured here: UOK145 Z-AUC.
Where [24] appears, read: at 28.7 µM (top of the series), parasite line A.
The mark [25] stands for this setting: at 28.7 µM (top of the series), parasite line B.

On to `C[C@@H](N)C1CCC(C(=O)Nc2ccncc2)CC1` (stereo not given in full), for which the Z-AUC in assay [1] is 0.275 (inactive); in [1] (setting [20]) it was 0.543; in [1] (measured here: PEO4 Z-AUC), 0.552. Further, the z-score in [2] (setting [21]) is 1.67; in [2] (setting [22]), 0.534; in assay [2] (setting [23]) it was 0.866.

Consider `Nc1cc(C(Cl)=C(Cl)Cl)c(S(N)(=O)=O)cc1S(N)(=O)=O`, for which the Z-AUC is 1.44 (inactive) in [1], 1.19 in assay [1] (setting [20]) and 1.34 in assay [1] (measured here: PEO4 Z-AUC). The values for the z-score in [2] (setting [21]), in assay [2] (setting [22]) and in [2] (setting [23]) were 1.83, 0.22 and 0.781, respectively. Also, the activity, negative = inhibition in assay [3] (at 12.8 µM (top of the series), parasite line A) is -2.96% (inactive); in assay [3] (at 12.8 µM (top of the series), parasite line B), 1.59% (inactive). The Potency result in assay [4], in assay [5], in assay [6], in assay [7], in [8] and in assay [9] was “inactive” each time. In addition, the Potency entry in [10], in [11], in [12], in [13], in [14] and in [15] was “inactive” each time. Besides, the Potency entry in assay [16], in [17] and in assay [18] was “inactive” in each case.

In the case of `N[C@@H](Cc1cc(I)c(Oc2cc(I)c(O)c(I)c2)c(I)c1)C(=O)O`, the figures for the Z-AUC in [1], in assay [1] (setting [20]) and in assay [1] (measured here: PEO4 Z-AUC) were -1.16 (inactive), -0.336 and -0.169, respectively. The values for the z-score in [2] (setting [21]), in assay [2] (setting [22]) and in [2] (setting [23]) were 0.737, 0.682 and 0.762, respectively. For the same compound, the figures for the activity, negative = inhibition in [3] (setting [24]) and in [3] (setting [25]) were -3.11% (inactive) and -2.18% (inactive), respectively. Besides, the Potency result in assay [4], in [5], in assay [6], in assay [19], in assay [7] and in assay [8] was “inactive” in each case. In addition, the Potency entry in assay [9], in assay [10], in assay [11], in [12], in [13] and in [14] was “inactive” throughout. In addition, the Potency entry in [15], in [16], in assay [17] and in assay [18] was “inactive” each time.

Consider `CC1Cc2ccccc2N1NC(=O)c1ccc(Cl)c(S(N)(=O)=O)c1` (stereo not given), for which the figures for the Z-AUC in assay [1], in assay [1] (setting [20]) and in assay [1] (measured here: PEO4 Z-AUC) were -0.461 (inactive), -0.0256 and 0.0474, respectively. Besides, the figures for the z-score in assay [2] (setting [21]), in assay [2] (setting [22]) and in assay [2] (setting [23]) were 0.928, 0.508 and 0.493, respectively.

`C[C@@H](c1ncncc1F)[C@](O)(Cn1cncn1)c1ccc(F)cc1F`: the figures for the Z-AUC in [1], in assay [1] (setting [20]) and in assay [1] (measured here: PEO4 Z-AUC) were -0.415 (inactive), 1.15 and 0.481, respectively. The figures for the z-score in assay [2] (setting [21]), in assay [2] (setting [22]) and in assay [2] (setting [23]) were 0.104, 0.588 and 0.181, respectively.

With `O=c1c(O)c(-c2ccc(O)cc2O)oc2cc(O)cc(O)c12`, the Z-AUC is 1.32 (inactive) in assay [1], 1.13 in assay [1] (setting [20]) and 1.21 in assay [1] (measured here: PEO4 Z-AUC). For the same compound, the results for the z-score in assay [2] (setting [21]), in assay [2] (setting [22]) and in assay [2] (setting [23]) were 0.0602, 0.591 and -0.0945, respectively.

With `CS(=O)(=O)OCCCCOS(C)(=O)=O`, the Z-AUC in assay [1] was 0.989 (inactive); in [1] (setting [20]) it was 0.976; in [1] (measured here: PEO4 Z-AUC) it was 1.46. Also, the z-score amounted to 1.01 in assay [2] (setting [21]), 2.44 in assay [2] (setting [22]) and 1.02 in assay [2] (setting [23]). Also, the activity, negative = inhibition in assay [3] (setting [24]) is 5.89% (inactive); in [3] (setting [25]), -1.27% (inactive). The Potency entry in [4], in [5], in [6], in [19], in [7] and in [8] was “inactive” in each case. For the same compound, the Potency entry in [9], in [10], in assay [11], in assay [12], in assay [13] and in assay [14] was “inactive” each time. Moreover, the Potency entry in assay [16], in assay [17] and in assay [18] was “inactive” each time.

`CC(C)Oc1ccc2c(=O)c(-c3ccccc3)coc2c1`: the Z-AUC is 0.208 (inactive) in assay [1], -0.757 in [1] (setting [20]) and -0.189 in [1] (measured here: PEO4 Z-AUC). Also, the z-score in assay [2] (setting [21]) was 0.973; in [2] (setting [22]) it was 0.495; in assay [2] (setting [23]) it was -0.312.
